Assay results taken from paper PMC8384837, “Expanding the binding specificity for RNA recognition by a PUF domain”.

What was measured:
Assay in all cases: yeast three-hybrid, YBZ-1, SC-Leu-His + 0.5 mM 3-AT, 4 days
Details in all cases: tags: N-Gal4 AD-HA kept; label: inside an RPR1-promoter hybrid RNA with tandem MS2 sites; ssRNA
[1] = target: PUM1 PUF domain R5-RFA (Homo sapiens, UniProt Q14671 828-1176, C1007R;R1008F;Q1011A)
How it was run: (§1)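 Repeat regions from input (SC-Leu) and selection (SC-Leu-His + 0.5 mM 3-AT) plates were PCR-amplified and Illumina-sequenced after four days of growth. The cells were strain YBZ-1 with a LexA–MS2 coat fusion and a HIS3 reporter, co-expressing Pumilio-1 PUF domain libraries and matching RNA elements from a centromeric plasmid. The interaction score is the log change in variant frequency from input to selection, taken in log2 with a pseudocount of 1 for absent variants.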

[2] = target: PUM1 PUF domain R5-RFG (Homo sapiens, UniProt Q14671 828-1176, C1007R;R1008F;Q1011G)
Chain of PUM1 PUF domain R5-RFG (Q14671 828-1176 C1007R/R1008F/Q1011G): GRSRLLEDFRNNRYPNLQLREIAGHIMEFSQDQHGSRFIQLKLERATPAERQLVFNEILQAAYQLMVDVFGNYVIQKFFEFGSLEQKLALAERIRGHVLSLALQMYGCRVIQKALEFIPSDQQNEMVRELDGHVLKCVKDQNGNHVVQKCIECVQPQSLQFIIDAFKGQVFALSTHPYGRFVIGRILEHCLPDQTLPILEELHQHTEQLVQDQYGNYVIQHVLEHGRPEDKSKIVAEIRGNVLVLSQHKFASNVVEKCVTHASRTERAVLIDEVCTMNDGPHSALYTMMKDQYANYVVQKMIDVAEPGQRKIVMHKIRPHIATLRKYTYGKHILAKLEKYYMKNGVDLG
How it was run: as §1

[3] = target: PUM1 PUF domain R5-HRM (Homo sapiens, UniProt Q14671 828-1176, C1007H;Q1011M)
Chain of PUM1 PUF domain R5-HRM (Q14671 828-1176 C1007H/Q1011M): as the sequence (Q14671 828-1176 C1007R/R1008F/Q1011G) above, with R180H, F181R, G184M counted along it
How it was run: as §1

[4] = target: PUM1 PUF domain R5-QKN (Homo sapiens, UniProt Q14671 828-1176, C1007Q;R1008K;Q1011N)
Chain of PUM1 PUF domain R5-QKN (Q14671 828-1176 C1007Q/R1008K/Q1011N): as the sequence (Q14671 828-1176 C1007R/R1008F/Q1011G) above, with R180Q, F181K, G184N counted along it
How it was run: as §1

[5] = target: PUM1 PUF domain R5-KFT (Homo sapiens, UniProt Q14671 828-1176, C1007K;R1008F;Q1011T)
Chain of PUM1 PUF domain R5-KFT (Q14671 828-1176 C1007K/R1008F/Q1011T): as the sequence (Q14671 828-1176 C1007R/R1008F/Q1011G) above, with R180K, G184T counted along it
How it was run: as §1

[6] = target: PUM1 PUF domain R8-KYC (Homo sapiens, UniProt Q14671 828-1176, N1122K;Q1126C)
Chain of PUM1 PUF domain R8-KYC (Q14671 828-1176 N1122K/Q1126C): as the sequence (Q14671 828-1176 C1007R/R1008F/Q1011G) above, with R180C, F181R, G184Q, N295K, Q299C counted along it
How it was run: as §1

[7] = target: PUM1 PUF domain R8-MWR (Homo sapiens, UniProt Q14671 828-1176, N1122M;Y1123W;Q1126R)
Chain of PUM1 PUF domain R8-MWR (Q14671 828-1176 N1122M/Y1123W/Q1126R): as the sequence (Q14671 828-1176 C1007R/R1008F/Q1011G) above, with R180C, F181R, G184Q, N295M, Y296W, Q299R counted along it
How it was run: as §1

[8] = target: PUM1 PUF domain R8-HWR (Homo sapiens, UniProt Q14671 828-1176, N1122H;Y1123W;Q1126R)
Chain of PUM1 PUF domain R8-HWR (Q14671 828-1176 N1122H/Y1123W/Q1126R): as the sequence (Q14671 828-1176 C1007R/R1008F/Q1011G) above, with R180C, F181R, G184Q, N295H, Y296W, Q299R counted along it
How it was run: as §1

[9] = target: PUM1 PUF domain R8-PYS (Homo sapiens, UniProt Q14671 828-1176, N1122P;Q1126S)
Chain of PUM1 PUF domain R8-PYS (Q14671 828-1176 N1122P/Q1126S): as the sequence (Q14671 828-1176 C1007R/R1008F/Q1011G) above, with R180C, F181R, G184Q, N295P, Q299S counted along it
How it was run: as §1

Chain of PUM1 PUF domain R5-RFA (Q14671 828-1176 C1007R/R1008F/Q1011A): as the sequence (Q14671 828-1176 C1007R/R1008F/Q1011G) above, with G184A counted along it

GGCUAGAACUAGUGGAUCCCCCGGCGCCCGGCGGCUCGAGCCCGGGUAAGUGUUAAUAGUCUGCAUGCCGCCGGGCGCCAUGCCUGCAGGUCGACUCUAGAAAACAUG
binding signal [1]: 4.55 log2 enrichment (interaction score) | binding signal [2]: 5.49 log2 enrichment (interaction score) | binding signal [3]: 4.33 log2 enrichment (interaction score)

GGCUAGAACUAGUGGAUCCCCCGGCGCCCGGCGGCUCGAGCCCGGGUAAGUGUGAAUAGUCUGCAUGCCGCCGGGCGCCAUGCCUGCAGGUCGACUCUAGAAAACAUG
binding signal [2]: 2.66 log2 enrichment (interaction score)

GGCUAGAACUAGUGGAUCCCCCGGCGCCCGGCGGCUCGAGCCCGGGUAAGUGUCAAUAGUCUGCAUGCCGCCGGGCGCCAUGCCUGCAGGUCGACUCUAGAAAACAUG
binding signal [4]: 2.32 log2 enrichment (interaction score) | binding signal [1]: 5.36 log2 enrichment (interaction score) | binding signal [2]: 5.07 log2 enrichment (interaction score) | binding signal [3]: 1.79 log2 enrichment (interaction score) | binding signal [5]: 5.09 log2 enrichment (interaction score)

GGCUAGAACUAGUGGAUCCCCCGGCGCCCGGCGGCUCGAGCCCGGGUAAGCGUAAAUAGUCUGCAUGCCGCCGGGCGCCAUGCCUGCAGGUCGACUCUAGAAAACAUG
binding signal [6]: 6.06 log2 enrichment (interaction score) | binding signal [7]: 4.99 log2 enrichment (interaction score) | binding signal [8]: 7.03 log2 enrichment (interaction score) | binding signal [9]: 3.23 log2 enrichment (interaction score)
